Source: PubChem BioAssay (NCATS)
Results filed as inconclusive are left out. Active and inactive are the calls of the source. Calls come from the whole dose curve; as a rule, active = well fitted curve in the direction sought with a large enough effect; inconclusive = small, poorly fitted or top-dose-only effect, or another doubt; inactive = no such curve, though single readings can be large; an effect the other way counts as inactive or inconclusive.

Assays:
[1] = qHTS Assay for Identifying Gametocytocidal Compounds (AID 743244);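 note: % is set by controls: 0 for no effect and ±100 for the full control effect; actives lower the fluorescent signal which means gametocytes are killed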; details: P. falciparum 3D7 stage III-V gametocytes, alamarBlue, 72 h; max response: hits give low values
Summary of the method: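 Late gametocytes (III–V), P. falciparum 3D7; 72 h drug, then 24 h alamarBlue; resazurin reduction read by fluorescence.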

[2] = qHTS assay for measurement of the activity of small molecule inhibitors on Zika virus induced Caspase-3 activity in human iPSC derived neural progenitor cells (hNPCs) (AID 1224857); note: % of control where 0% means no effect; nearly all actives have a fitted effect of over 65% in size
Summary of the method: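 Caspase-3/7 induction by a 6-hour ZIKV infection was quantified with a luminescent Caspase-Glo 3/7 reagent incubated 30 minutes at room temperature. Compounds were preincubated with hNPCs for 1 hour; inhibition was calculated against uninfected and infected control wells.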

[3] = qHTS assay for measurement of the activity of small molecule inhibitors on Zika virus induced Caspase-3 activity in human astrocytoma cells (AID 1224859);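 note: plate controls were ZIKV-infected untreated cells for no effect and uninfected cells for full effect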
Summary of the method: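 In SNB-19 cells plated at 250 cells/well and grown 16-20 h, compounds were applied 1 h before ZIKV (2 FFU/cell). Six hours later caspase-3/7 luminescence was recorded.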

[4] = qHTS assay to identify small molecule inhibitors of chordoma cells - UCH-1 (AID 1259355); note: % is set by controls: 0 for no effect and ±100 for the full control effect; nearly all actives have a fitted effect of over 55% in size
Summary of the method: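 Screening used approved and investigational drugs in 15-point titration against 800 seeded cells per well. A fixed combination of auranofin with camptothecin, doxorubicin, rubitecan and topotecan followed compound addition, and growth was scored by CellTiter-Glo after 48hr.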

[5] = qHTS assay to identify small molecule inhibitors of chordoma cells - UCH-2 (AID 1259356); note: series mostly up to about 46 µM; % is set by controls: 0 for no effect and ±100 for the full control effect

Measured: max response

O=C(NCCCN1CCOCC1)c1ccc(Cl)cc1
inactive: [1] -7.89% | [2] | [3] | [4] | [5]

Cc1cc(OI)c(C(C)C)cc1-c1cc(C(C)C)c(OI)cc1C
inactive: [1] 3.81% | [2] | [3] | [4] | [5]

COC(=O)c1cccnc1
inactive: [1] 29% | [2] | [3] | [4] | [5]

CN1C(C)(C)CCCC1(C)C
inactive: [1] -1.65% | [2] | [3] | [4] | [5]

C1CCN2C[C@@H]3C[C@@H](CN4CCCC[C@@H]34)[C@H]2C1
inactive: [1] 2.03% | [2] | [3] | [4] | [5]

CC(=O)OC[C@H]1O[C@@](COC(C)=O)(O[C@H]2O[C@H](COC(C)=O)[C@@H](OC(C)=O)[C@H](OC(C)=O)[C@H]2OC(C)=O)[C@@H](OC(C)=O)[C@@H]1OC(C)=O
inactive: [1] -6.87% | [2] | [3] | [4] | [5]

COc1ccccc1OCC(O)CO (stereo not given)
inactive: [1] 10.4% | [2] | [3] | [4] | [5]

CC(C)(C)C(=O)OCOC(=O)[C@@H]1N2C(=O)[C@@H](NC(=O)[C@H](N)c3ccccc3)[C@H]2SC1(C)C
inactive: [1] 0.54% | [2] | [3] | [4] | [5]
